Laboratory results: the supplement of paper PMC11732987, “Enantioselective OTUD7B fragment discovery through chemoproteomics screening and high-throughput optimisation” (Communications Chemistry, 2025)
Values without a mark were called inactive.

Experiments:
Assay in all cases: log2 ratio of Biotin-Ahx-Ub-VS probe labelling (fragment/DMSO); higher = less target engagement (more negative = stronger competition), active = hit call of the paper (q ≤ 0.05, log2 ratio ≤ -1)
Settings in all cases: compound concentration: 200 uM; treatment time: 3 h
[1] = target: T1, USP19 (UniProt O94966)
T1 sequence (whole entry): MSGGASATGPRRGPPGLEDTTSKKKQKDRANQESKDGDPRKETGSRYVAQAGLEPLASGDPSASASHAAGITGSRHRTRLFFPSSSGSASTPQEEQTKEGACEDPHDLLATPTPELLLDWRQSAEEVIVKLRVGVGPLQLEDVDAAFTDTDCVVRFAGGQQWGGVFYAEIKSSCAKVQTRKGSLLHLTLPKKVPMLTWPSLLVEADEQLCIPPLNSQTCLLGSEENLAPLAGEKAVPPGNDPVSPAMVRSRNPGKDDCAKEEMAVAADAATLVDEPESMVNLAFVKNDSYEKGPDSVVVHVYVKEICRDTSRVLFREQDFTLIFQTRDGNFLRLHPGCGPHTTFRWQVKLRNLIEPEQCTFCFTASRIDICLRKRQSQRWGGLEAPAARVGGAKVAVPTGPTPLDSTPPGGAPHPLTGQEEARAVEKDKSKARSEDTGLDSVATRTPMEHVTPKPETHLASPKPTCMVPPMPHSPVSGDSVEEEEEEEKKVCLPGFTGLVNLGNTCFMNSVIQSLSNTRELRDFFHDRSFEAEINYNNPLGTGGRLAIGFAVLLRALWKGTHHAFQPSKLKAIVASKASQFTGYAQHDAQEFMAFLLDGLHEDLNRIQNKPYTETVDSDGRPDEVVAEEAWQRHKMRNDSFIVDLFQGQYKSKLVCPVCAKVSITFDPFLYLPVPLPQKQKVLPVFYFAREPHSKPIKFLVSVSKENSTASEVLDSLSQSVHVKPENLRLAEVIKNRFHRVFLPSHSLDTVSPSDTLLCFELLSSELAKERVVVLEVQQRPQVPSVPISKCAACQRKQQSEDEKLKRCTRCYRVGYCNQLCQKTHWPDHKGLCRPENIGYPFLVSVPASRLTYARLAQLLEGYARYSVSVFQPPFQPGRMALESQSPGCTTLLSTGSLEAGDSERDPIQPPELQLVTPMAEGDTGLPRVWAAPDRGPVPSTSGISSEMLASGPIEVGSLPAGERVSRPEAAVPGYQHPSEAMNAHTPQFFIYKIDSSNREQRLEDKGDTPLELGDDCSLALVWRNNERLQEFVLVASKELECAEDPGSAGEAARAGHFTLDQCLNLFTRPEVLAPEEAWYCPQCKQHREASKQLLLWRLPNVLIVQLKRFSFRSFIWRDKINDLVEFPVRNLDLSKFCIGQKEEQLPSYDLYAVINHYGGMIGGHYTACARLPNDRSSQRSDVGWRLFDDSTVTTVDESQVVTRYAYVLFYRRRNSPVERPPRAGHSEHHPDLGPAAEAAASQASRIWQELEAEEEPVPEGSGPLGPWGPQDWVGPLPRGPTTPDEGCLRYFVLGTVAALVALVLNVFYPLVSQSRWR
In short: (§1)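 Fragment (200 µM) or vehicle was incubated for 3 h with triplicate HEK293T lysate samples of 495 µg, which were then treated with Biotin-Ahx-Ub-VS at 0.5 µM final for 1 h. Labelled DUBs were enriched on NeutrAvidin, digested with LysC and trypsin, and analysed by diaPASEF LC-MS/MS. Values are average log2 fragment/vehicle ratios from an unpaired t-test on global-median-normalised Spectronaut label-free quantities, using proteins with ≥2 unique peptides.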

[2] = target: USP24 (UniProt Q9UPU5)
Sequence of USP24 (Q9UPU5 whole entry): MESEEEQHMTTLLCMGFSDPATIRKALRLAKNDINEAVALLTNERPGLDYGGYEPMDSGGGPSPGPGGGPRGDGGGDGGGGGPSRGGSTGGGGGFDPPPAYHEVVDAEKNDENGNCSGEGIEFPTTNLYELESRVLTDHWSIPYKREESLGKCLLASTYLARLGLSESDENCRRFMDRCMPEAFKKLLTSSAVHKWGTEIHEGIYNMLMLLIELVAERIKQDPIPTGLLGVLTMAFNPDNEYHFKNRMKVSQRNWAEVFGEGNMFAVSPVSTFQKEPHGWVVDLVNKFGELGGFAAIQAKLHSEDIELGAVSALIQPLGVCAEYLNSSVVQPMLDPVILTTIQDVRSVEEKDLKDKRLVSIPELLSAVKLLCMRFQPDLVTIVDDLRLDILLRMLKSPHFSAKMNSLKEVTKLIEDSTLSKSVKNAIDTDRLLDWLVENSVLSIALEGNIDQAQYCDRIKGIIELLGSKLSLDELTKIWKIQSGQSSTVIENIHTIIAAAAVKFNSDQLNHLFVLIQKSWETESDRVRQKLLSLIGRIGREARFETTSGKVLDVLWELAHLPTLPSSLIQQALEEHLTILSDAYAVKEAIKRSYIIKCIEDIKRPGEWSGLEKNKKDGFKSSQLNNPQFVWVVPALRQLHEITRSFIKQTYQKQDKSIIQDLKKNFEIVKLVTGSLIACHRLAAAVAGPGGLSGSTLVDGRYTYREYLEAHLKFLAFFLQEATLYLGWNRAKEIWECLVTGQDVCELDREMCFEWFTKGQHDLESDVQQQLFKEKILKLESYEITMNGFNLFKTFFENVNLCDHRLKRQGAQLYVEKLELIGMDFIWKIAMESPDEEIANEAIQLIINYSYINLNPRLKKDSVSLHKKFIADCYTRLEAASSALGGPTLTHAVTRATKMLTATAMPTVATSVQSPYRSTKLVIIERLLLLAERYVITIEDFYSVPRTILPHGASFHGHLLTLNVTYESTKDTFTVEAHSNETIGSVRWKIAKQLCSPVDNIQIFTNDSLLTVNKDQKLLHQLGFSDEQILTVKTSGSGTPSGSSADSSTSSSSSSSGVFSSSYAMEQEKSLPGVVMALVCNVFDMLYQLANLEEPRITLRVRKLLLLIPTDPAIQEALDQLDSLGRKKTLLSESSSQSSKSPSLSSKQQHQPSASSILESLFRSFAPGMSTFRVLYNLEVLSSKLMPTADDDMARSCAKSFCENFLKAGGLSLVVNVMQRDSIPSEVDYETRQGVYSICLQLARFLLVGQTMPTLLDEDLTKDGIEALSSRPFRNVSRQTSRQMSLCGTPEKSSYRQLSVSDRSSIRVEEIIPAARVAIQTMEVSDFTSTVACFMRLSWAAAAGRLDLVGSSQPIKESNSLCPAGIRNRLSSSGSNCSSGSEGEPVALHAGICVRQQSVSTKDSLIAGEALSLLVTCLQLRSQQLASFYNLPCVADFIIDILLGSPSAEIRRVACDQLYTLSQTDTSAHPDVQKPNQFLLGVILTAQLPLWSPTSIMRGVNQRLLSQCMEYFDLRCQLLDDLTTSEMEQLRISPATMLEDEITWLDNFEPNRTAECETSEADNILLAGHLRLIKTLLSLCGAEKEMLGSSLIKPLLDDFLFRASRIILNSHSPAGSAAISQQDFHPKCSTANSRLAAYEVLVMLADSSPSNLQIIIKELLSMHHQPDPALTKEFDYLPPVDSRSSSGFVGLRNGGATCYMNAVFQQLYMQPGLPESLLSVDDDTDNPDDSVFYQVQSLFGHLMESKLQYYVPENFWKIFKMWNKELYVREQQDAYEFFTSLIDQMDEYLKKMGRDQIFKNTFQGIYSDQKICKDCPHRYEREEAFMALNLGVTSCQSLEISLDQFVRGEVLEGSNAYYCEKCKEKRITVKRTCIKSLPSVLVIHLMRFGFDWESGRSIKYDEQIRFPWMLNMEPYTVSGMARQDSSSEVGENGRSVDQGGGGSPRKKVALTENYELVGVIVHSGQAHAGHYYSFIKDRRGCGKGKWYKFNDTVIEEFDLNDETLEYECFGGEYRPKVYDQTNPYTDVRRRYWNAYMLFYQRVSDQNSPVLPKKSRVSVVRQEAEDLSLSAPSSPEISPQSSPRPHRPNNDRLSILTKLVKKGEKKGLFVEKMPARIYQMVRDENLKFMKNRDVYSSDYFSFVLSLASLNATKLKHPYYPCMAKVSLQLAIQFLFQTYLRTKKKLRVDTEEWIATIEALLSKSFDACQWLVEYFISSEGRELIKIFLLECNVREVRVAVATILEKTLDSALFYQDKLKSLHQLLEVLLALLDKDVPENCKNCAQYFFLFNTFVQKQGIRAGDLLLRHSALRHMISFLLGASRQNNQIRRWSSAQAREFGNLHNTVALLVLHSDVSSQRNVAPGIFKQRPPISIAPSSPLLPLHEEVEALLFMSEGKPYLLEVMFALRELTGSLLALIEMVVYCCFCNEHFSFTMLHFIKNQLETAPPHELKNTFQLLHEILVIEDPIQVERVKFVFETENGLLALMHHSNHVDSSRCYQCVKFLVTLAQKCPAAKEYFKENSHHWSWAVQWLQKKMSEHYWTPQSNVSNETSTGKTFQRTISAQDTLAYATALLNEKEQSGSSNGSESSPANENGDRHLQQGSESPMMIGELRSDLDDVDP
In short: as §1

[3] = target: T2, USP25 (UniProt Q9UHP3)
T2 sequence (whole entry): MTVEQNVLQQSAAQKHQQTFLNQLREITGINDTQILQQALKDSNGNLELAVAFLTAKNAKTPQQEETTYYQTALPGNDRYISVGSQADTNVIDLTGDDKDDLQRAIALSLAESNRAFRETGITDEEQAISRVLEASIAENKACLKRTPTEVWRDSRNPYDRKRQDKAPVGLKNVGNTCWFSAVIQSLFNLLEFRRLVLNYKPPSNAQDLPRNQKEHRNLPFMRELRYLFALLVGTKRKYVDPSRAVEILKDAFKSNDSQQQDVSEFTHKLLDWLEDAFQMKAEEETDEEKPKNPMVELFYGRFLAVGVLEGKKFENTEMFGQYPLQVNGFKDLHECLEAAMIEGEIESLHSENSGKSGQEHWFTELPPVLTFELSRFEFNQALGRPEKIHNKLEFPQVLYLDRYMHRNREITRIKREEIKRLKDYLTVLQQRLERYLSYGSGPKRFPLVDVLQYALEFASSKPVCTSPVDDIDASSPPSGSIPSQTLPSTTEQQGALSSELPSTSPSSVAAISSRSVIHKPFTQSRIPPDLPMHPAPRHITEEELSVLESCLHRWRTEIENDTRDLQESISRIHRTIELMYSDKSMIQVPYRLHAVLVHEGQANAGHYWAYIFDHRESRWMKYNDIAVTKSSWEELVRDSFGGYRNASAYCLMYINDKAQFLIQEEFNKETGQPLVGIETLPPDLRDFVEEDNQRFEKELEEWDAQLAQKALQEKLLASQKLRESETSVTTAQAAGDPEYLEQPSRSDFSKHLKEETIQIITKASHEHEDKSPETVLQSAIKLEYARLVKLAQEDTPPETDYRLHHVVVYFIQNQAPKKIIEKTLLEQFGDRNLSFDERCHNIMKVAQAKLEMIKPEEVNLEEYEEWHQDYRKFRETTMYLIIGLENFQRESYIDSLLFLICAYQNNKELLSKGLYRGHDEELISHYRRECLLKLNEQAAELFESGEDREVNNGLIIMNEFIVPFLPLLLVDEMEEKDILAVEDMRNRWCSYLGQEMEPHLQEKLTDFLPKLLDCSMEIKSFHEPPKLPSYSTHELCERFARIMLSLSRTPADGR
In short: as §1

[4] = target: T3, USP28 (UniProt Q96RU2)
T3 sequence (whole entry): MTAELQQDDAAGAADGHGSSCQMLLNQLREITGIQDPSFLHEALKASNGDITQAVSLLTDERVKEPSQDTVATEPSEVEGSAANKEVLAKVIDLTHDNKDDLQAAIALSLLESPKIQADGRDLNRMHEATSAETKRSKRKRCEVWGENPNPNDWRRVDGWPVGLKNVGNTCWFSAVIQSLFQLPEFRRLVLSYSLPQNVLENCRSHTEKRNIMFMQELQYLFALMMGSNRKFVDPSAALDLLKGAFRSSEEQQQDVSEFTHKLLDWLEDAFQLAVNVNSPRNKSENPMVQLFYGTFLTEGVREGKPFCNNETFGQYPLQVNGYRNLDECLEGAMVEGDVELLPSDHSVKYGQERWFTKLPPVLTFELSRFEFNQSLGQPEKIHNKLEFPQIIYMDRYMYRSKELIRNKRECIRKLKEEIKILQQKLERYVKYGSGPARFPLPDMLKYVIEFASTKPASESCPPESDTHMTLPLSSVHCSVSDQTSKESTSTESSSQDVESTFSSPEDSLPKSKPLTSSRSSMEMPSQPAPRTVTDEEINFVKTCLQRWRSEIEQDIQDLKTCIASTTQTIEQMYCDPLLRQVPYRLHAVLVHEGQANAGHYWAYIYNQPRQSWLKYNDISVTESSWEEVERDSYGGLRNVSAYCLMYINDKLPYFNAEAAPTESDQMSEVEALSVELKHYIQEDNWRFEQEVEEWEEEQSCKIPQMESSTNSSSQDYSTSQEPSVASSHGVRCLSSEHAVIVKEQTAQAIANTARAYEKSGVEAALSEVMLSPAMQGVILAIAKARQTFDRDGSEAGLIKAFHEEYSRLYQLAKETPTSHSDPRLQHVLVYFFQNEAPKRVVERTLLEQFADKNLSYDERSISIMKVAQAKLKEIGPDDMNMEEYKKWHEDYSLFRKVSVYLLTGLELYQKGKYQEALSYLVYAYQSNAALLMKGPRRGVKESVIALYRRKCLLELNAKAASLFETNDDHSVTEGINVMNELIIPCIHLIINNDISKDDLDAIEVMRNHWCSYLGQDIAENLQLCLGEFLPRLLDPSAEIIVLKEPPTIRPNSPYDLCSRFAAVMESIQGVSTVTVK
In short: as §1

## CC(NC(=O)CCl)c1csc(-c2ccccc2)n1.Cl (centres undefined)
[1]
  log2 ratio of Biotin-Ahx-Ub-VS probe labelling: -0.563
[2]
  log2 ratio of Biotin-Ahx-Ub-VS probe labelling: -0.822
[3]
  log2 ratio of Biotin-Ahx-Ub-VS probe labelling: -0.638
[4]
  log2 ratio of Biotin-Ahx-Ub-VS probe labelling: -1.79 (active)
